# Source: PubChem BioAssay (NCATS)
# Results filed as inconclusive are left out. Activity calls are given as the source filed them. The call rests on the fitted dose curve; in most records, active means well fitted curve in the direction sought with a large enough effect; inconclusive means small, poorly fitted or top-dose-only effect, or another doubt; inactive means no such curve, though single readings can be large; an effect the other way counts as inactive or inconclusive.
# Test system: Nanoluciferase (engineered Oplophorus gracilirostris luciferase)
# Assay: Primary Nanoluciferase (NLuc) qHTS assay for identification of artifact compounds. (AID 1845222);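 further: NLuc secreted into diluted conditioned medium of S16 cells; 0% = DMSO and -100% = no enzyme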
# Conditions: NLuc-conditioned medium, Nano-Glo luminescence, 5 min; series mostly up to 54.1 µM; activity, negative = inhibition: at the top concentration
# How it was run: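 Concentration-response data were obtained by luminescence after 5 min with Nano-Glo substrate at 1:100. The enzyme was diluted S16 NLuc-expressing cell medium, preincubated with compound for 15 min at RT. Curves were fitted with a 4-parameter Hill model.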
row,SMILES,"activity, negative = inhibition"
1,O=C(c1cc2c(cc1F)OC(c1ccc(F)cc1)(c1ccc(Cl)cc1Cl)O2)N1CCOCC1 (stereo unspecified),0% (inactive)
2,CN(C)c1ccc2c(c1)OC(N)=C(C#N)C2c1cccc(C(F)(F)F)c1 (stereo unspecified),-8.53% (inactive)
3,CC(C)=CCC[C@](C)(O[C@@H]1O[C@H](CO[C@@H]2O[C@H](CO)[C@@H](O)[C@H](O)[C@H]2O)[C@@H](O)[C@H](O)[C@H]1O)C1CC[C@]2(C)[C@@H]1[C@H](O)CC1[C@@]3(C)CC[C@H](O[C@@H]4O[C@H](CO)[C@@H](O)[C@H](O)[C@H]4O[C@@H]4O[C@H](CO)[C@@H](O)[C@H](O)[C@H]4O)C(C)(C)[C@@H]3CC[C@]12C (stereo partly specified),0.108% [at 11.6 µM] (inactive)
4,Cc1cc(OCc2nc(-c3ccccc3Cl)cs2)ccc1OCC(=O)O,-7.37% (inactive)
5,CC1OC(OC2C(O)C(OC3CCC4(C)C(CCC5(C)C4CC=C4C6CC(C)(COC7OC(CO)C(O)C(O)C7O)CC(O)C6(C)CCC45C)C3(C)C)OC(C(=O)O)C2O)C(O)C(O)C1OC1OCC(O)C(O)C1O (stereo unspecified),-3.08% [at 11.6 µM] (inactive)
6,CC(=O)OC1C(OC(=O)c2ccccc2)C2C(C)(C)CC(=O)CC2(C)C23CCC(C)(C2)C(O)CC13 (stereo unspecified),-3.3% [at 25.7 µM] (inactive)
7,COCCOc1cnc2ccn([C@H](C)c3nnc4c(F)cc(-c5cnn(C)c5)cn34)c(=O)c2c1,-8.91% (inactive)
8,CC12CCC(=O)C=C1C(O)CC1C2C(O)CC2(C)C1CC[C@]2(O)C(=O)CO (stereo partly specified),4.05% [at 11.6 µM] (inactive)
9,O=C(N/N=C/c1ccc(O)c(O)c1)c1cc2ccccc2cc1O,-8.79% [at 25.7 µM] (inactive)
10,C=CC1C(OC2OC(CO)C(O)C(O)C2O)OC=C(C(=O)OC)C1CC1CC(=O)CC(CCc2ccc(O)cc2)O1 (stereo unspecified),-1.57% [at 25.7 µM] (inactive)
11,CC[C@]1(O)CC2CN(CCc3c([nH]c4ccccc34)[C@@](C(=O)OC)(c3cc4c(cc3OC)N(C)[C@H]3[C@@](O)(C(=O)OC)[C@H](OC(C)=O)[C@]5(CC)C=CCN6CC[C@]43[C@@H]65)C2)C1 (stereo partly specified),2.89% (inactive)
12,COc1cc2nc(N3CCCC3)nc(NCCCCCN3CCCC3)c2cc1OC,-9.46% (inactive)
13,CC(C)=CC/C=C(\C)[C@H]1CC[C@]2(C)[C@@H]1[C@H](O)C[C@@H]1[C@@]3(C)CC[C@H](O)C(C)(C)[C@@H]3[C@@H](O[C@@H]3O[C@H](CO)[C@@H](O)[C@H](O)[C@H]3O)C[C@]12C,1.3% (inactive)
14,CC1CCC2C(C)(C)[C@@H](O)CC[C@]2(C)C12Cc1c(O)cc3c(c1O2)CN(C(CCC(=O)O)C(=O)O)C3=O (stereo partly specified),3.64% [at 25.7 µM] (inactive)
15,COC(=O)C[C@H]1[C@]2(C)C3=C(C)[C@H](c4ccoc4)C[C@H]3O[C@@H]2[C@H](OC(C)=O)C2[C@](C)(C(=O)OC)C=CC(=O)[C@@]21C (stereo partly specified),3.76% [at 25.7 µM] (inactive)
16,COc1cc2nc(N3CCC(N4CCCCC4)CC3)nc(NC3CCCCCC3)c2cc1OC,4.4% (inactive)
17,CC1=CC(=O)[C@H]2C(C)(C)CCC[C@]2(C)[C@@]1(O)CO,0.661% (inactive)
18,OC[C@H]1O[C@@H](OC[C@H]2O[C@@H](OC/C=C/c3ccccc3)[C@H](O)[C@@H](O)[C@@H]2O)[C@@H](O)[C@@H]1O,-0.88% [at 25.7 µM] (inactive)

# Test system: not listed separately
# Assay: Primary redox qHTS assay for identification of artifact compounds. (AID 1845223);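 further: 0% = DMSO and 100% = reference compound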
# Conditions: Amplex Red/HRP redox cycling with DTT, fluorescence; series mostly up to 53.8 µM; redox activity (% of DA3003): at the top concentration
# How it was run: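 Redox-cycling detection via DTT (250 uM final) oxidation coupled to Amplex Red (25 uM)/HRP (250 mU/mL) in HBSS. 15 min preincubation plus 30 min after DTT, room temperature. Ex/Em 525/598 nm; 4-parameter Hill fit against DMSO and 10 uM DA3003.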
row,SMILES,redox activity (% of DA3003)
1,CCCNc1ccc2ncc(-c3ccc4[nH]ncc4c3)n2n1,-2.08% (inactive)
2,Cc1cc(C)c(Nc2ccnc(Nc3ccc(C#N)cc3)n2)c(C)c1,-4.08% (inactive)
3,CC1CC[C@]2(C(=O)O)CC[C@]3(C(=O)O)C(=CCC4[C@@]5(C)CC[C@H](OC6OC(C)C(O)C(OC7OC(CO)C(O)C(O)C7O)C6O)C(C)(C)C5CC[C@]43C)C2C1C (stereo partly specified),13.1% [at 25.6 µM] (inactive)
4,CC1=CC(=O)CC(C)(C)C1CCC(C)O[C@@H]1O[C@H](CO[C@@H]2OC[C@@H](O)[C@H](O)[C@H]2O)[C@@H](O)[C@H](O)[C@H]1O (stereo partly specified),-0.0191% [at 25.6 µM] (inactive)
5,CC(C)=CCC[C@](C)(O)[C@H]1CC[C@]2(C)[C@@H]1[C@H](O)CC1[C@@]3(C)CC[C@H](O)C(C)(C)[C@@H]3[C@@H](O[C@@H]3O[C@H](CO)[C@@H](O)[C@H](O)[C@H]3O[C@@H]3O[C@H](CO)[C@@H](O)[C@H](O)[C@H]3O)C[C@]12C (stereo partly specified),13.9% [at 25.6 µM] (inactive)
6,CC(C)=CCC[C@](C)(O[C@@H]1O[C@H](CO[C@@H]2O[C@H](CO)[C@@H](O)[C@H](O)[C@H]2O)[C@@H](O)[C@H](O)[C@H]1O)C1CC[C@]2(C)[C@@H]1[C@H](O)CC1[C@@]3(C)CC[C@H](O[C@@H]4O[C@H](CO)[C@@H](O)[C@H](O)[C@H]4O[C@@H]4O[C@H](CO)[C@@H](O)[C@H](O)[C@H]4O)C(C)(C)[C@@H]3CC[C@]12C (stereo partly specified),5.05% [at 11.5 µM] (inactive)
7,O=C(N/N=C/c1ccc(O)c(O)c1)c1cc2ccccc2cc1O,-6.52% [at 25.6 µM] (inactive)
8,COc1cc2nc(N3CCCC3)nc(NCCCCCN3CCCC3)c2cc1OC,5.25% (inactive)
9,OC[C@H]1O[C@@H](OC[C@H]2O[C@@H](OC/C=C/c3ccccc3)[C@H](O)[C@@H](O)[C@@H]2O)[C@@H](O)[C@@H]1O,-11.5% [at 25.6 µM] (inactive)

# Biological target: Cytochrome P450 3A4 (Homo sapiens) (UniProt P08684)
# Assay: qHTS for inhibitors of CYP3A4 against the NCATS DSHEA and TCM libraries (AID 1919971);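 further: on the % scale 0 is the no-effect control and ±100 the full control effect; inhibition lowers luminescence from luciferin made by CYP3A4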
# Conditions: recombinant CYP3A4 enzyme activity, luminescence qHTS; series mostly up to 18.8 µM; activity change, negative = inhibition: at the top concentration
# How it was run: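 Substances were tested against enzyme with a pro-luciferin substrate; minus-enzyme wells served as background. After NADPH-initiated oxidation (30-45 min, RT), light was generated with P450-Glo reagent.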
# Chain of Cytochrome P450 3A4 (Homo sapiens) (P08684 whole entry, looked up): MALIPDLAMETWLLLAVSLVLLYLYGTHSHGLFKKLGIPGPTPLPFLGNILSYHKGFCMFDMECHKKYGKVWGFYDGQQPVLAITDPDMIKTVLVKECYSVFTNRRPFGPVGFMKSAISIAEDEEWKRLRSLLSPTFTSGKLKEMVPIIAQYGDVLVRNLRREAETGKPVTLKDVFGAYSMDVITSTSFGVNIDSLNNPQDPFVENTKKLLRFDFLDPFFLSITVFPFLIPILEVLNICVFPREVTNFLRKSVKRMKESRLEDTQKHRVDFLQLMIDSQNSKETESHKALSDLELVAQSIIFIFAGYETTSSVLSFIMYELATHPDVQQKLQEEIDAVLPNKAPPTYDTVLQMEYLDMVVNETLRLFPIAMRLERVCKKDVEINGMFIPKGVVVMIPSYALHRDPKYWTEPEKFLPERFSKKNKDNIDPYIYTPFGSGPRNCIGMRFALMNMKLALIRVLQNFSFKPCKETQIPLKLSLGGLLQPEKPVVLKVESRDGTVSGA
row,SMILES,"activity change, negative = inhibition"
1,CC1CC[C@]2(C(=O)O)CC[C@]3(C(=O)O)C(=CCC4[C@@]5(C)CC[C@H](OC6OC(C)C(O)C(OC7OC(CO)C(O)C(O)C7O)C6O)C(C)(C)C5CC[C@]43C)C2C1C (stereo partly specified),-12.8% (inactive)
2,CC(C)=CCC[C@](C)(O)[C@H]1CC[C@]2(C)[C@@H]1[C@H](O)CC1[C@@]3(C)CC[C@H](O)C(C)(C)[C@@H]3[C@@H](O[C@@H]3O[C@H](CO)[C@@H](O)[C@H](O)[C@H]3O[C@@H]3O[C@H](CO)[C@@H](O)[C@H](O)[C@H]3O)C[C@]12C (stereo partly specified),-0.45% (inactive)
3,CC(C)=CCC[C@](C)(O[C@@H]1O[C@H](CO[C@@H]2O[C@H](CO)[C@@H](O)[C@H](O)[C@H]2O)[C@@H](O)[C@H](O)[C@H]1O)C1CC[C@]2(C)[C@@H]1[C@H](O)CC1[C@@]3(C)CC[C@H](O[C@@H]4O[C@H](CO)[C@@H](O)[C@H](O)[C@H]4O[C@@H]4O[C@H](CO)[C@@H](O)[C@H](O)[C@H]4O)C(C)(C)[C@@H]3CC[C@]12C (stereo partly specified),2.77% [at 7.11 µM] (inactive)
4,OC[C@H]1O[C@@H](OC[C@H]2O[C@@H](OC/C=C/c3ccccc3)[C@H](O)[C@@H](O)[C@@H]2O)[C@@H](O)[C@@H]1O,-0.0667% (inactive)
